This is an account of results in PubChem BioAssay.

Active and inactive are the calls of the source. Unless noted, the rule behind the calls is not given here.

Assay [1] in a line: anti-His antibody binders, primary screen, artefact control for SMM control protein annotation, biochemical, small-molecule microarray, 635 nm fluorescence (AID 1128).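 Note: score merges feature fluorescence with signal-to-noise for each printed compound spot.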 To be noted: anti-His Alexa647 antibody binding, higher = more signal.
The subject of assay [2] is Human papillomavirus type 1a E7 protein (residues 1-88). Nature of the assay: HPV1a E7 small-molecule binders, primary screen, biochemical, small-molecule microarray, residues 1-88, 635 nm (AID 1129). To be noted: small-molecule microarray binding, fluorescence 635 nm; higher = more signal.
For assay [3], the target named is Focal adhesion kinase 1 (Homo sapiens) (UniProt Q05397). Nature of the assay: small-molecule microarray binders of FAK, primary screen, biochemical, 635/667 nm fluorescence, BSA, DTT (AID 1130).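 Note: composite of spot emission at 667 nm and signal to noise over triplicate slides.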 Particulars: PTK2 binding, 635 nm fluorescence, higher = more signal.
The test system of assay [4] is Fibrinogen (Alexa647-labelled). Nature of the assay: fibrinogen binders on compound microarrays, profiling panel, artefact control for SMM control-protein annotation, biochemical, small-molecule microarray, 635/667 nm fluorescence (AID 1131).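 Note: z-score merges 667 nm fluorescence with per-spot signal-to-noise over triplicate slides.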 Particulars: fibrinogen-A647 binding fluorescence, higher = more signal.
The target of assay [5] is Follistatin (Homo sapiens) (UniProt P19883). Nature of the assay: follistatin binders on small-molecule microarrays, primary screen, biochemical, small-molecule microarray, 635/667 nm fluorescence (AID 1132). Particulars: FST binding, 635 nm fluorescence, higher = more signal.
The target of assay [6] is Fibroblast growth factor 2 (Homo sapiens) (UniProt P09038). In words: FGF2 binders on small-molecule microarrays, primary screen, biochemical, small-molecule microarray, 635/667 nm fluorescence (AID 1133). To be noted: small-molecule microarray binding, FGF2, fluorescence 635/667; higher = more signal.
A short description of assay [7]: mitochondrial membrane potential change in A549 cells, profiling panel, cell-based, JC-1 fluorescence, basal, 24 h, 100 nL (AID 1138).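 Note: A549 lung adenocarcinoma cells under basal conditions with no added stimulus; test concentration not given here.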 To be noted: higher = more signal.
The next assay relates to Lefty1. In words: Lefty1 binders on small-molecule microarrays, primary screen, biochemical, small-molecule microarray, 635/667 nm fluorescence (AID 1139). Particulars: small-molecule microarray binding, fluorescence 635/667; higher = more signal.
The test system of assay [8] is wheat germ agglutinin (Triticum aestivum), Alexa647-labelled. In words: wheat germ agglutinin binders on compound microarrays, profiling panel, artefact control for SMM control-protein annotation, biochemical, small-molecule microarray, 635/667 nm fluorescence (AID 1140).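 Note: score merges 667 nm feature emission with signal to noise over triplicate slides.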 To be noted: WGA-A647 binding, 635 nm fluorescence, higher = more signal.
Assay [9] addresses Luciferin 4-monooxygenase (Photinus pyralis) (UniProt P08659). In words: firefly luciferase enzyme inhibitors, primary screen, biochemical, luminescence, purified enzyme, 2006 set (AID 1141).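 Note: cell-free assay with purified firefly luciferase at 100 ng per well in PBS; test concentration not given here.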 Particulars: SteadyGlo luminescence, 30 min, higher = more signal, called active from +8 up or from −8 down.
Assay [10] concerns Wnt5a (protein binding on small-molecule microarray). In words: Wnt5a binders on small-molecule microarray, primary screen, biophysical, 635/667 nm fluorescence (AID 1142).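 Note: fluorescence read at 667 nm with signal to noise per printed feature.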 To be noted: 635 nm fluorescence, higher = more signal.
Assay [11] in a line: cell viability in Huh7 cells, primary screen, cytotoxicity control for HCV replication inhibitor project, CellTiter-Glo luminescence, basal, 48 h (AID 1143).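 Note: Huh7 hepatoma cells carrying a hepatitis C replication reporter with no stimulus; test concentration not given here.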 To be noted: Huh7 HCV replicon, higher = more signal, called active from +8 up or from −8 down.
Assay [12] is described as follows: P. aeruginosa biofilm formation inhibitors, primary screen, PAO1 strain, BacTiter-Glo luminescence, LB-PBS (AID 1144). Particulars: 12 h, higher = more signal.
The nature of assay [13]: CREB reporter modulators without forskolin, primary screen, cell-based, PC12, CRE-LacZ reporter, unstimulated (AID 1145). Particulars: no forskolin, luminescence, 4.5 h, higher = more signal, called active from +8 up or from −8 down.
A short description of assay [14]: CREB reporter modulators under forskolin, primary screen, cell-based, PC12, CRE-LacZ reporter, forskolin-stimulated (AID 1146).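 Note: PC12 cells with 6xCRE LacZ reporter stimulated by forskolin 10 µM; beta-galactosidase reporter signal reflecting CREB driven transcription.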 To be noted: luminescence, 4.5 h, higher = more signal, called active from +8 up or from −8 down.
For assay [15], the target named is Streptavidin (Streptomyces avidinii) (UniProt P22629). Nature of the assay: streptavidin binders on small-molecule microarray, primary screen, artefact control for SMM compound annotation, biophysical, 635/667 nm fluorescence (AID 1147).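 Note: signal reflects streptavidin binding to arrayed compounds as a control protein.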 To be noted: streptavidin binding, higher = more signal.
Assay [16] in a line: small-molecule binders of probe aInhba, primary screen, biochemical, small-molecule microarray, 635/667 nm fluorescence (AID 1148).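 Note: score merges 667nm spot fluorescence with signal-to-noise for antibody binding to printed compounds.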 Particulars: higher = more signal.
Assay [17] addresses Torsin-1A (Homo sapiens) (UniProt O14656). In words: torsin A binders from cell lysate, primary screen, small-molecule microarray, wild-type, 635/667 nm (AID 1149). Particulars: COS7 hTOR1A-WT lysate, 635 nm fluorescence, higher = more signal.
Assay [18] has the same target. In words: small-molecule binders of mutant TOR1A in lysate, primary screen, cell lysate, small-molecule microarray, COS7 lysate, 635/667 nm fluorescence (AID 1150).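 Note: score pools 667 nm emission and signal to noise measuring lysate protein binding.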 Particulars: COS7 hTOR1A mutant lysate, 635 nm fluorescence, higher = more signal.
For assay [19], the system named is Sonic hedgehog protein (Shh). In words: small-molecule binders of Shh protein, primary screen, biochemical, small-molecule microarray, 635/667 nm fluorescence (AID 1151).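 Note: Shh protein binding to compounds spotted on small-molecule microarray slides; score combines spot fluorescence intensity with signal-to-noise across triplicate slides.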 To be noted: small-molecule microarray binding, 635 nm fluorescence; higher = more signal.

Chain of Luciferin 4-monooxygenase (Photinus pyralis) (P08659 whole entry, looked up): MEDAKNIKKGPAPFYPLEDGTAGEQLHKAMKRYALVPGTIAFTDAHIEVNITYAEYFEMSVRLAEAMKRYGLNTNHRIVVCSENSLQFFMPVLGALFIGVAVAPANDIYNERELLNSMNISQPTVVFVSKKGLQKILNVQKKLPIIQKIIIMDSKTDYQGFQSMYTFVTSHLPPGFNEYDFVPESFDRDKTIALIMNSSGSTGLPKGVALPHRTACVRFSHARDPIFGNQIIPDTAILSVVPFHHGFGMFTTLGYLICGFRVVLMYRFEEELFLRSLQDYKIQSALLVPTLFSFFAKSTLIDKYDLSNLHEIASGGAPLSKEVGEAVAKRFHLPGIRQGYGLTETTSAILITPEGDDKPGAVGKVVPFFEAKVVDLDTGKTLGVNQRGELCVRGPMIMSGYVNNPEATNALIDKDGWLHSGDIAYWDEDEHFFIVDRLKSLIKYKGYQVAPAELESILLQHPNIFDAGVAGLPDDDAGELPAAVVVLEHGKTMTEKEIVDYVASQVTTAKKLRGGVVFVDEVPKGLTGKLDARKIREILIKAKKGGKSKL
Chain of Torsin-1A (Homo sapiens) (O14656 whole entry, looked up): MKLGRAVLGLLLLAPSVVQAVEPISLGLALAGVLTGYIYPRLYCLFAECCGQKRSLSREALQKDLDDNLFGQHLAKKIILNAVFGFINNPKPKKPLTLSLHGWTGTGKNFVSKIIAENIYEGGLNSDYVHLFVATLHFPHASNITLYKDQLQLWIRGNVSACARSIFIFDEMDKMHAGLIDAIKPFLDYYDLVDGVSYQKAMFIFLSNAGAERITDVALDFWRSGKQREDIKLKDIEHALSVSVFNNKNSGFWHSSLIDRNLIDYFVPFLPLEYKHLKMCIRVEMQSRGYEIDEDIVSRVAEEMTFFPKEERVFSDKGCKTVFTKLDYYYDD
Chain of Streptavidin (Streptomyces avidinii) (P22629 whole entry, looked up): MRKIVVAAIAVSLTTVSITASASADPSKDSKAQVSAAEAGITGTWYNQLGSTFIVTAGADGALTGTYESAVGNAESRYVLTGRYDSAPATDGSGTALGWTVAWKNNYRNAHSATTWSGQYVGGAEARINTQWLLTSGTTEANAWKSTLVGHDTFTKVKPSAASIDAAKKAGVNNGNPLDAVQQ
Chain of Fibroblast growth factor 2 (Homo sapiens) (P09038 whole entry, looked up): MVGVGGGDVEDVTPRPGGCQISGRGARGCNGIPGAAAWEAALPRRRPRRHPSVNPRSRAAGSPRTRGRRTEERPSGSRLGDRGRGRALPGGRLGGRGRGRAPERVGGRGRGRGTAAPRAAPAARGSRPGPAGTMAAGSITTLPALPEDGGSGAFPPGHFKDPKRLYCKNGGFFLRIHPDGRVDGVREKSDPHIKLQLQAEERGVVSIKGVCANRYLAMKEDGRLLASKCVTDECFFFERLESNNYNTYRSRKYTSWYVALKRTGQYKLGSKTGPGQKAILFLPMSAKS
Chain of Focal adhesion kinase 1 (Homo sapiens) (Q05397 whole entry, looked up): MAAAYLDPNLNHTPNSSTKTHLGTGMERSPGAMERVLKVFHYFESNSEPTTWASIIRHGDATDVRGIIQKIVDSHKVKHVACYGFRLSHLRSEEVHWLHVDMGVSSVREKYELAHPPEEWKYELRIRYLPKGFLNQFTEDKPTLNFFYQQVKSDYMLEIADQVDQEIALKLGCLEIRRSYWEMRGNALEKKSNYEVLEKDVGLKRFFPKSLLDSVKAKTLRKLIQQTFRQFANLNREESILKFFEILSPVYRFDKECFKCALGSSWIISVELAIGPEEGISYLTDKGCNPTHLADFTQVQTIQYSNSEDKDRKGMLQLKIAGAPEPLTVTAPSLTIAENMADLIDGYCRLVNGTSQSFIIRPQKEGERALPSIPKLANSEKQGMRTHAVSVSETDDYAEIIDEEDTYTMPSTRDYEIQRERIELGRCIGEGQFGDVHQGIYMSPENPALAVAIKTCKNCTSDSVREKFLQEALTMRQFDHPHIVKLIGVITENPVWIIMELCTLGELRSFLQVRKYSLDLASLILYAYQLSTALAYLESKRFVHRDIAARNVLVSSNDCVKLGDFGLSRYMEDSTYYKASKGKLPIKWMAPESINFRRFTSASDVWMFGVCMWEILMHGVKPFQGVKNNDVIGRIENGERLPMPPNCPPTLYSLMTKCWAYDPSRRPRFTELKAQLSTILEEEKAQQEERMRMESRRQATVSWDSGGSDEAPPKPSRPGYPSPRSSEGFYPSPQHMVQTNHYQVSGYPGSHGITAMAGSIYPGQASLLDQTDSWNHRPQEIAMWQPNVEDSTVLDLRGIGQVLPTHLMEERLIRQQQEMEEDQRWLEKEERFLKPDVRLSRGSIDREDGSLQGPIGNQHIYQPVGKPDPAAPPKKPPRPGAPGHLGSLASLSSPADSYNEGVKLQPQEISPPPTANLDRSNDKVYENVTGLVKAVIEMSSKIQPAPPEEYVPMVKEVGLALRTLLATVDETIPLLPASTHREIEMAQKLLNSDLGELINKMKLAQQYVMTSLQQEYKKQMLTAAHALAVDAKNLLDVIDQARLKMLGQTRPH
Chain of Follistatin (Homo sapiens) (P19883 whole entry, looked up): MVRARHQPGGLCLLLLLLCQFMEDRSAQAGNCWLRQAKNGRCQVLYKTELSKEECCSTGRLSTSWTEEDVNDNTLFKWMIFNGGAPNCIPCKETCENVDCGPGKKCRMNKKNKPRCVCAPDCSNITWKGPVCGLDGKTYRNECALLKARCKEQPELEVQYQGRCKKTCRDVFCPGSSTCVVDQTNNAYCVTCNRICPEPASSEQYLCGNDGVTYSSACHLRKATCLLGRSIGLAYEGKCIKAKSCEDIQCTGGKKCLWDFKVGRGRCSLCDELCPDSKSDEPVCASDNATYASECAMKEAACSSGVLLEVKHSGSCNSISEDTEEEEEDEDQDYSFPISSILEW

Take `CCCCC(=C=CC[C@H](O)c1cccc(OCCO)c1)C[C@H](O)COCc1ccccc1`: the composite z-score in assay [1] was -0.178; in assay [2], 0.101; in assay [3] it was 0.105; in assay [4], -0.606; in assay [5], 0.0306; in [6], -0.473. Besides, the composite z-score with Lefty1 was 0.743; in [8], 0.435; in assay [10], -0.122; in assay [15], 0.206; in assay [16], -0.101; in the assay with Torsin-1A (Homo sapiens) [17] it was 0.139. Also, the composite z-score came out at 0.0056 with Torsin-1A (Homo sapiens) [18] and 0.508 in assay [19]. In addition, the z-score was 0.396 in assay [7]; -0.352 (inactive) in [9]; -1.33 (inactive) in assay [11]; -0.295 (inactive) in assay [12]; 3.54 (inactive) in assay [13]; 1.04 (inactive) in assay [14].
For `CCOC(=O)C1=CC[C@@H](c2ccccc2)N(S(=O)(=O)c2ccc(C)cc2)[C@H]1C=C(C)C`, the composite z-score came out at 0.875 in assay [1]; 1.22 in assay [2]; 0.503 in assay [3]; 0.911 in assay [4]; 0.97 in [5]; 0.481 in assay [6]. Moreover, the composite z-score in the assay on Lefty1 came out at 0.811; in assay [8] it was 0.546; in [10] it was 0.367; in assay [15] it was 1.44; in assay [16], 0.246; with Torsin-1A (Homo sapiens) [17], 0.258. Besides, the composite z-score was 1.46 with Torsin-1A (Homo sapiens) [18] and 0.839 in [19]. For the same compound, the z-score in assay [7] was 2.58; in assay [9] it was 2.12 (inactive); in assay [11], -4.76 (inactive); in [12], 0.514 (inactive); in assay [13], -0.378 (inactive); in [14], 0.807 (inactive).
`O=C1O[C@@H](c2ccccc2)[C@@H](c2ccccc2)N2[C@@H](c3ccc(O)cc3)[C@]3(C(=O)Nc4ccc(C#CC5=CCCCC5)cc43)[C@@H](C(=O)Nc3nc4ccccc4s3)[C@H]12`: the composite z-score in assay [1] is 1.15; in assay [2], 1.22; in assay [3], 0.32; in assay [4] it was 0.852; in assay [5], 1.25; in [6] it was 1.35. In addition, the composite z-score with Lefty1 turned out to be 1.54; in assay [8] it was 1.32; in assay [10], 0.61; in assay [15] it was 1.26; in [16] it was 1.37; with Torsin-1A (Homo sapiens) [17], 0.828. In addition, the composite z-score came out at 0.221 with Torsin-1A (Homo sapiens) [18] and 1.59 in [19]. Further, the z-score in [7] is -1.8; in [9] it was -1.34 (inactive); in [11] it was -1.77 (inactive); in assay [12], -1.05 (inactive); in assay [13] it was -1.02 (inactive); in [14] it was -1.09 (inactive).
Turning to `CN(C)C(=O)[C@@]1(CCC(=O)OC(C)(C)C)COC(c2ccc(OCCCO)cc2)=N1`, the composite z-score is 0.282 in assay [1]; 1.11 in [2]; 1.63 in assay [3]; -0.254 in assay [4]; 0.625 in [5]; -0.357 in [6]. Also, the composite z-score with Lefty1 is -0.235; in [8], 0.334; in assay [10], 0.0507; in assay [15] it was -0.354; in assay [16], 0.174; with Torsin-1A (Homo sapiens) [17], 0.445. In addition, the composite z-score was 1.45 with Torsin-1A (Homo sapiens) [18] and -0.942 in assay [19]. For the same compound, the z-score is -0.191 in assay [7]; 0.995 (inactive) in [9]; -0.196 (inactive) in assay [11]; -0.478 (inactive) in assay [12]; -0.277 (inactive) in [13]; 0.855 (inactive) in [14].
As for `O=C(N1CCOCC1)[C@@]1(CCS(=O)(=O)c2ccccc2)COC(c2ccc(OCCCO)cc2)=N1`, the composite z-score in [1] was 0.436; in [2], 1.18; in [3] it was 0.307; in assay [4], -0.71; in [5], -0.176; in [6], 0.974. Further, the composite z-score is -1.32 with Lefty1; -0.204 in assay [8]; -0.102 in [10]; -0.411 in assay [15]; -0.374 in [16]; 0.385 in the assay with Torsin-1A (Homo sapiens) [17]. The composite z-score with Torsin-1A (Homo sapiens) [18] is 0.65; in assay [19] it was -0.784. The z-score in assay [7] was -0.336; in [9], 0.735 (inactive); in assay [11], -0.963 (inactive); in assay [12], 0.585 (inactive); in assay [13], 0.148 (inactive); in [14] it was 1.58 (inactive).
